The source of these data is PubChem BioAssay (NCI).

What all share (assay): NCI-60 one-dose screen, 48 h (100 = growth as untreated, 0 = no growth, -100 = all killed)
For one test, the system named is HT29 colon. The note with it: 10 µM unless noted.
For the next test, the system named is SNB-75 CNS. As to conditions: 10 µM unless noted.
The next test concerns SNB-19 CNS. The note with it: 10 µM unless noted.
The next test concerns U251 CNS. As to conditions: 10 µM unless noted.
The subject of a further test is PC-3 prostate. The note with it: 10 µM unless noted.
In the next test the test system is SK-MEL-5 melanoma. As to conditions: 10 µM unless noted.
The next test concerns UACC-62 melanoma. The note with it: 10 µM unless noted.
A further test relates to LOX IMVI melanoma. As to conditions: 10 µM unless noted.
In another test the test system is SK-MEL-2 melanoma. The note with it: 10 µM unless noted.
In the next test the test system is EKVX NSCLC. As to conditions: 10 µM unless noted.
For the next test, the system named is SN12C renal. As to conditions: 10 µM unless noted.
The test system of a further test is UO-31 renal. The note with it: 10 µM unless noted.
The test system of another test is TK-10 renal. The note with it: 10 µM unless noted.
A further test has as its system ACHN renal. The note with it: 10 µM unless noted.
The next test concerns CAKI-1 renal. The note with it: 10 µM unless noted.
A further test has as its system A498 renal. As to conditions: 10 µM unless noted.
A further test has as its system CCRF-CEM leukemia. As to conditions: 10 µM unless noted.
The test system of the next test is MOLT-4 leukemia. The note with it: 10 µM unless noted.
The subject of another test is SR leukemia. The note with it: 10 µM unless noted.
In the next test the test system is SK-MEL-28 melanoma. The note with it: 10 µM.

The panel holds about 83,000 compounds, 20% with a hit somewhere; the sample as a whole holds those more often.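 How to read the values: 0–100, growth inhibition (40 = 60% inhibited); 0, no net growth; -100 to 0, cell death (-40 = 40% of starting cells died; -100 = all dead).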 Unmarked numbers belong to inactive results. The source made the active and inactive calls. Rule for the calls: active = growth percent below 10; inactive = the rest.

`CC(C)C[C@H](C(=O)N[C@@H](C)C(N)=O)N1CC=CCN(O)S1(=O)=O`: the growth was 93.1% [5 µM] in the test with HT29 colon; 87.4% [5 µM] in the test with SNB-75 CNS; 86.2% [5 µM] in the test with SNB-19 CNS; 107% [5 µM] in the test on U251 CNS; 100% [5 µM] in the test with PC-3 prostate; 106% [5 µM] with SK-MEL-5 melanoma. Besides, the growth with UACC-62 melanoma is 108% [5 µM]; in the test on LOX IMVI melanoma it was 95.6% [5 µM]; with SK-MEL-2 melanoma, 103% [5 µM]; with EKVX NSCLC, 176% [5 µM]; in the test on SN12C renal it was 106% [5 µM]; in the test on UO-31 renal, 109% [5 µM]. In addition, the growth was 106% [5 µM] with TK-10 renal; 94.7% [5 µM] with ACHN renal; 115% [5 µM] in the test on CAKI-1 renal; 125% [5 µM] in the test on A498 renal; 105% [5 µM] in the test on CCRF-CEM leukemia; 102% [5 µM] with MOLT-4 leukemia. Besides, the growth with SR leukemia was 95.3% [5 µM].
With `CCOc1ccc(-c2nonc2NC(=O)c2cccc(C)c2)cc1OCC`, the growth in the test on HT29 colon is 28.3%; with SNB-75 CNS it was 89.2%; in the test on SNB-19 CNS, 90.7%; with U251 CNS it was 75%; in the test on PC-3 prostate it was 27.4%; in the test with SK-MEL-5 melanoma it was 35.2%. Moreover, the growth in the test with UACC-62 melanoma is 78.4%; in the test with SK-MEL-28 melanoma it was 89.5%; in the test on SK-MEL-2 melanoma, 88.6%; in the test on SN12C renal, 70.2%; in the test on UO-31 renal, 70%; in the test with TK-10 renal, 79.2%. Also, the growth in the test with ACHN renal was 83.9%; with CAKI-1 renal, 59.8%; in the test on A498 renal, 39.4%; in the test on CCRF-CEM leukemia it was 23.1%; in the test with MOLT-4 leukemia it was 4.22% (active); in the test on SR leukemia, -34.7% (active).
On to `Cc1ccc(NC2=CC(=O)C(=O)c3ccccc32)c(C)c1`, for which the growth in the test with HT29 colon was 48.4%; in the test on SNB-75 CNS, 35.2%; in the test with SNB-19 CNS, 28.1%; with U251 CNS, 33.3%; in the test on PC-3 prostate, 35.4%; with SK-MEL-5 melanoma, -97.3% (active). In addition, the growth in the test with UACC-62 melanoma was -59.5% (active); in the test on LOX IMVI melanoma it was -23.2% (active); in the test on SK-MEL-2 melanoma, 76.6%; in the test with EKVX NSCLC, 143%; with SN12C renal, 44.1%; in the test on UO-31 renal, 71.2%. The growth was 80.8% with TK-10 renal; 15.9% in the test with ACHN renal; 82.7% with CAKI-1 renal; 109% with A498 renal; 43.7% with CCRF-CEM leukemia; 36.9% in the test with MOLT-4 leukemia. In addition, the growth in the test on SR leukemia was 56.4%.
For the compound `N[C@@H](CC/[N+]([O-])=N/O)C(=O)O`, the growth in the test with HT29 colon is 99.8%; with SNB-75 CNS, 113%; in the test on SNB-19 CNS, 97.8%; with U251 CNS, 94.9%; with PC-3 prostate it was 102%; with UACC-62 melanoma it was 98.4%. Moreover, the growth with LOX IMVI melanoma was 104%; in the test with SK-MEL-28 melanoma it was 106%; in the test on SK-MEL-2 melanoma it was 107%; in the test on EKVX NSCLC it was 89.3%; in the test with SN12C renal it was 101%; in the test with UO-31 renal, 94.9%. The growth was 104% with TK-10 renal; 105% in the test with ACHN renal; 97.6% in the test with CAKI-1 renal; 111% in the test with A498 renal; 105% in the test with CCRF-CEM leukemia; 104% with MOLT-4 leukemia. Also, in the test on SR leukemia, the growth was 126%.
In the case of `O=C(COc1cc(O)c2c(=O)cc(-c3ccccc3)oc2c1)Nc1ccccc1C(F)(F)F`, the growth is 70.6% with HT29 colon; -4.06% (active) with SNB-75 CNS; 45.2% in the test with SNB-19 CNS; 4.09% (active) in the test on U251 CNS; 64.6% in the test with PC-3 prostate; 77.5% in the test on UACC-62 melanoma. Further, the growth with LOX IMVI melanoma was 52%; in the test with SK-MEL-28 melanoma it was 79.1%; in the test on SK-MEL-2 melanoma, 92%; in the test on EKVX NSCLC, 51.4%; in the test on SN12C renal, 27.7%; in the test on UO-31 renal, 17.1%. The growth with TK-10 renal was -13.9% (active); with ACHN renal, 17.8%; with CAKI-1 renal, 22.3%; in the test on A498 renal, 55.9%; in the test on CCRF-CEM leukemia it was 58.6%; in the test on MOLT-4 leukemia, 52.1%.
Take `O=c1oc2ccc(F)cc2c(=O)n1-c1ccc(Cl)cc1F`: the growth in the test with HT29 colon is 26.7%; in the test on SNB-75 CNS, -13.6% (active); in the test with SNB-19 CNS, 16.1%; in the test on U251 CNS it was 2.3% (active); in the test on PC-3 prostate, 0.0571% (active); with UACC-62 melanoma it was -8.7% (active). In addition, the growth is 16.9% in the test with LOX IMVI melanoma; 14.7% in the test with SK-MEL-28 melanoma; -28.7% (active) with SK-MEL-2 melanoma; 9.11% (active) in the test with EKVX NSCLC; 1.59% (active) with SN12C renal; 1.41% (active) in the test with UO-31 renal. Moreover, the growth is 5.92% (active) with TK-10 renal; 1.55% (active) in the test on ACHN renal; -21.5% (active) in the test on CAKI-1 renal; -51% (active) in the test on A498 renal; 12.7% in the test with CCRF-CEM leukemia; -5.46% (active) in the test on MOLT-4 leukemia.
Consider `Clc1ccc(Oc2ccc(Nc3ncnc4onc(-c5ccccc5)c34)cc2)c(Cl)c1`, for which the growth in the test with HT29 colon was 84.2%; in the test with SNB-75 CNS, 83.5%; in the test on SNB-19 CNS it was 106%; in the test with U251 CNS, 102%; in the test with PC-3 prostate, 94.2%; with UACC-62 melanoma it was 81%. The growth was 98.4% with LOX IMVI melanoma; 102% with SK-MEL-28 melanoma; 104% in the test with SK-MEL-2 melanoma; 103% with EKVX NSCLC; 94% with SN12C renal; 67% with UO-31 renal. Besides, the growth is 105% with TK-10 renal; 105% in the test on ACHN renal; 90.6% with CAKI-1 renal; 103% in the test on A498 renal; 98.1% in the test on CCRF-CEM leukemia; 80.6% in the test with SR leukemia.
In the case of `COc1ccc(-n2c(C(O)c3ccccc3)nn(CN3CCOCC3)c2=S)cc1` (stereo not drawn), the growth in the test with HT29 colon is 109%; with SNB-75 CNS, 87.4%; in the test on SNB-19 CNS, 92.7%; with U251 CNS it was 95.2%; with PC-3 prostate, 101%; with UACC-62 melanoma, 95.8%. Further, the growth in the test with LOX IMVI melanoma was 95.4%; in the test with SK-MEL-28 melanoma it was 89.2%; with SK-MEL-2 melanoma, 95.2%; in the test on EKVX NSCLC, 111%; with SN12C renal it was 91%; in the test with UO-31 renal it was 77.5%. The growth in the test on TK-10 renal is 119%; in the test on ACHN renal, 88.6%; in the test on CAKI-1 renal it was 97%; in the test with A498 renal it was 115%; with CCRF-CEM leukemia, 96.6%; in the test with MOLT-4 leukemia it was 123%. In the test with SR leukemia, the growth was 193%.
